The nature of assay [1]: Nuclear factor erythroid 2-related factor 2/antioxidant responsive element (Nrf2/ARE) small molecule agonists: qHTS cell viability counter screen in human keratinocytes (AID 1919968; active = well fitted curve in the direction sought with a large enough effect in the repeat runs; an effect the other way counts as inactive or inconclusive; also: nearly all actives have a fitted effect of over 55% in size; also: potency is read from the fitted curve at half-maximal effect). A digest of the protocol:
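KeratinoSens cells (HaCaT keratinocytes stably carrying an ARE-luciferase reporter) were seeded at 1,500 cells/well and rested 5 h at 37 C/5% CO2. They were then exposed to compounds in DMSO for 23 h. Viability was read by CellTiter-Fluor fluorescence after 1 h.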
(In general: Quantitative high-throughput screening tests each substance at several concentrations.)

A short description of assay [2]: Nuclear factor erythroid 2-related factor 2/antioxidant responsive element (Nrf2/ARE) small molecule agonists: luciferase reporter gene qHTS assay in human keratinocytes (AID 1919969; also: nearly all actives have a fitted effect of over 35% in size; also: potency is read from the fitted curve at half-maximal effect). (In a reporter assay the amount or activity of a reporter protein is the signal.)
Assay [3] addresses KiSS-1 receptor (Homo sapiens) (UniProt Q969F8). In words: Human kisspeptin (KISS1R) small molecule agonists, calcium flux assay in KISS1R-HEK293 cells (AID 1920064; active = well fitted curve in the direction sought with a large enough effect in the repeat runs; an effect the other way counts as inactive or inconclusive). A digest of the protocol:
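HEK293 cells stably expressing human KISS1R were plated 18 h at 37 °C, loaded with calcium dye for 1 h at 37 °C, then given compound by pin tool. Fluorescence (Ex/Em 480/540) was read kinetically for 3 min.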

Assay [4] in a line: G protein-coupled receptor (GPCR) small molecule agonists, calcium flux assay: HEK293 wild type cell line counter screen (AID 1920065). A digest of the protocol: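 Cells were plated and cultured 18 h at 37 C/5% CO2, then loaded with calcium dye for 1 h at 37 C. Compounds in DMSO were pin-transferred in agonist mode, and fluorescence (Ex/Em 480/540) was read kinetically for 3 min at 1 s intervals.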

Assay [5] is described as follows: p53 small molecule agonists, cell-based qHTS assay with rat liver microsomes (AID 1963578). The essentials: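 p53RE-bla cells were exposed to compounds together with rat liver microsomes (0.5 mg/mL final) and NADPH (0.5 mg/mL final) for 16 h at 37 C, then read by LiveBLAzer beta-lactamase fluorescence after 2 h at room temperature.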
A short description of assay [6]: p53 small molecule agonists, cell-based qHTS assay: qHTS cell viability counter screen (AID 1963581). Also: nearly all actives have a fitted effect of over 45% in size. Also: potency is read from the fitted curve at half-maximal effect. The essentials: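 p53RE-bla HCT-116 cells were exposed to compounds for 16 h at 37 C; after the beta-lactamase FRET read in the same wells, CellTiter-Glo was added and luminescence (intracellular ATP) read after 30 min at room temperature.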
The target in assay [7] is 5-hydroxytryptamine receptor 2A (Homo sapiens) (UniProt P28223). As to the kind of experiment: 5-hydroxytryptamine receptor 2A (HTR2A) small molecule agonists, cell-based qHTS assay (AID 1963587). Also: nearly all actives have a fitted effect of over 30% in size. Also: potency is read from the fitted curve at half-maximal effect. A digest of the protocol: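 CHO cells stably expressing human HTR2A, plated 18 h, loaded with calcium dye 1 h at 37 C. Agonist mode: compounds added and intracellular calcium fluorescence recorded kinetically for 2 min at 1 sec intervals.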
5-hydroxytryptamine receptor 2A (Homo sapiens), sequence (P28223 whole entry, looked up): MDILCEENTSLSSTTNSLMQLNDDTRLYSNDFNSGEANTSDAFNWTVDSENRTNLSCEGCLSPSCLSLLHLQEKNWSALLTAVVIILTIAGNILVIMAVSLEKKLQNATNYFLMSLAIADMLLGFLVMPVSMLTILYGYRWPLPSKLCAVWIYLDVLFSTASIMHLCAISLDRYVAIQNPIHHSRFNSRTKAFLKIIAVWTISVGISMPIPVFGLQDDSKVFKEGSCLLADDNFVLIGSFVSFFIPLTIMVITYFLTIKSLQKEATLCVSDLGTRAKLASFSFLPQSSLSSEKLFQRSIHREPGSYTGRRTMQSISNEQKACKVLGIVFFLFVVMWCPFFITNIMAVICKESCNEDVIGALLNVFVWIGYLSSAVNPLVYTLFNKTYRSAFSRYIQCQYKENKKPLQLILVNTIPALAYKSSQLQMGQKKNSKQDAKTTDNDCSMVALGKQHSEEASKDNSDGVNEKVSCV

For assay [8], the target named is Muscarinic acetylcholine receptor M1 (Homo sapiens) (UniProt P11229). As to the kind of experiment: Cholinergic receptor muscarinic 1 (CHRM1) small molecule agonists, cell-based qHTS assay (AID 1963589). Also: nearly all actives have a fitted effect of over 35% in size. Also: potency is read from the fitted curve at half-maximal effect. A digest of the protocol: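 CHO cells stably expressing human CHRM1, seeded 18 h at 37 C/5% CO2, dye-loaded 1 h at 37 C, then given compound in agonist mode; intracellular calcium fluorescence read kinetically at 1 s intervals. Fifteen concentrations, three independent runs.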
Muscarinic acetylcholine receptor M1 (Homo sapiens), sequence (P11229 whole entry, looked up): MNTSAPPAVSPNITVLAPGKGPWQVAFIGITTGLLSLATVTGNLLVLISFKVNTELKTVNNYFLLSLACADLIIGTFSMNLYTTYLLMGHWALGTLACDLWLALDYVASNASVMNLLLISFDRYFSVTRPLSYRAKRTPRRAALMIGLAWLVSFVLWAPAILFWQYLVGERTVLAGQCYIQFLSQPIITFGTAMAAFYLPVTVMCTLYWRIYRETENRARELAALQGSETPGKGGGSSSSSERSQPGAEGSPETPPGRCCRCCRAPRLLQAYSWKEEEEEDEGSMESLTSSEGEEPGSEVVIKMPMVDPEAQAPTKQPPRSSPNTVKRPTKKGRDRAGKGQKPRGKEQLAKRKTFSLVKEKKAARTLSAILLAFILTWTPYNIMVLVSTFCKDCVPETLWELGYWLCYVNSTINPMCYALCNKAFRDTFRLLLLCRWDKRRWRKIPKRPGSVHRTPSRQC

Assay [9] has as its target Beta-2 adrenergic receptor (Homo sapiens) (UniProt P07550). As to the kind of experiment: Adrenergic beta2 receptor (ADRB2) small molecule antagonists, cell-based qHTS assay (AID 1963592). Also: nearly all actives have a fitted effect of over 50% in size. Also: potency is read from the fitted curve at half-maximal effect. A digest of the protocol: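 Cells (CHO, stable ADRB2 overexpression) incubated 18-20hr at 37C; compounds added from DMSO; agonist mix (1nM isoproterenol, 100uM IBMX, 25uM Ro-20-1724) added; 0.5hr RT; d2-cAMP and anti-cAMP-cryptate added; 1hr RT; 665/615 nm read.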

Assay [10] has as its target D(2) dopamine receptor (Homo sapiens) (UniProt P14416). In words: Dopamine D2 receptor (DRD2) small molecule antagonists, cell-based qHTS assay (AID 1963595; active = well fitted inhibition curve with a large enough effect in the signal ratio in the repeat runs, with a control signal flat; the % refers to the signal ratio; also: potency is read from the fitted curve at half-maximal effect). The essentials: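 HEK293 cells stably expressing DRD2 were preincubated with 0.1 mM Ro20-1724, then with compound for 10 min at room temperature. Cells were stimulated with 200 nM NKH477 plus 12 nM quinpirole for 30 min, and cAMP was read by HTRF.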

The nature of assay [11]: p53 small molecule agonists, cell-based qHTS assay with human liver microsomes (AID 1963577). A digest of the protocol:
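p53RE-bla reporter cells were pre-incubated 5 h at 37 C, then treated with compounds plus human liver microsomes (0.5 mg/mL final) and NADPH (0.5 mg/mL final) for 16 h at 37 C. Beta-lactamase activity was read by LiveBLAzer fluorescence after 2 h at room temperature.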

Assay [12] is described as follows: p53 small molecule agonists, cell-based qHTS assay with human liver microsomes: qHTS cell viability counter screen (AID 1963579). Also: nearly all actives have a fitted effect of over 45% in size. A digest of the protocol:
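p53RE-bla cells (4,000/well) were pre-incubated 5 h at 37 C, then given compounds in DMSO plus human liver microsomes (0.5 mg/mL final) and NADPH (0.5 mg/mL final) for 16 h at 37 C. Viability was read by CellTiter-Glo luminescence.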

The nature of assay [13]: p53 small molecule agonists, cell-based qHTS assay with rat liver microsomes: qHTS cell viability counter screen (AID 1963580). Also: nearly all actives have a fitted effect of over 45% in size. Also: potency is read from the fitted curve at half-maximal effect. The essentials:
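p53RE-bla HCT-116 cells were exposed 16 h at 37 C to compounds with rat liver microsomes (0.5 mg/mL) and NADPH (0.5 mg/mL). Viability was measured in the same wells as ATP content by CellTiter-Glo luminescence.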

Assay [14] has as its target Muscarinic acetylcholine receptor M1 (Homo sapiens) (UniProt P11229). In words: Cholinergic receptor muscarinic 1 (CHRM1) small molecule antagonists, cell-based qHTS assay (AID 1963588). Also: nearly all actives have a fitted effect of over 40% in size. Also: potency is read from the fitted curve at half-maximal effect. A digest of the protocol:
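CHRM1-CHO calcium-flux assay, antagonist mode. Cells were seeded 18 h, dye-loaded 1 h at 37 C and given compound for 5 min at RT, then acetylcholine was added at 50nM. FDSS fluorescence was read 3 min; 15 concentrations, three runs.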

Assay [15] has as its target Beta-2 adrenergic receptor (Homo sapiens) (UniProt P07550). As to the kind of experiment: Adrenergic beta2 receptor (ADRB2) small molecule agonists, cell-based qHTS assay (AID 1963593). Also: potency is read from the fitted curve at half-maximal effect.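 As to activation: CHO cells stably overexpressing human ADRB2.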 A digest of the protocol:
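CHO cells stably over-expressing ADRB2 were plated overnight at 37C, then dosed with compounds plus a stimulation mix containing 100uM IBMX and 25uM Ro-20-1724 for 0.5hr at room temperature. cAMP was measured by HTRF competition, 1hr.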

For assay [16], the target named is D(2) dopamine receptor (Homo sapiens) (UniProt P14416). In words: Dopamine D2 receptor (DRD2) small molecule agonists, cell-based qHTS assay (AID 1963594). Also: nearly all actives have a fitted effect of over 35% in size. A digest of the protocol: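 HEK293 cells stably expressing human DRD2, pre-treated with PDE inhibitor Ro20-1724 (0.1 mM final) and compound 10 min at room temperature, then stimulated with NKH477 (200nM […]) for 30 min. cAMP read by HTRF (665/620 nm).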
D(2) dopamine receptor (Homo sapiens), sequence (P14416 whole entry, looked up): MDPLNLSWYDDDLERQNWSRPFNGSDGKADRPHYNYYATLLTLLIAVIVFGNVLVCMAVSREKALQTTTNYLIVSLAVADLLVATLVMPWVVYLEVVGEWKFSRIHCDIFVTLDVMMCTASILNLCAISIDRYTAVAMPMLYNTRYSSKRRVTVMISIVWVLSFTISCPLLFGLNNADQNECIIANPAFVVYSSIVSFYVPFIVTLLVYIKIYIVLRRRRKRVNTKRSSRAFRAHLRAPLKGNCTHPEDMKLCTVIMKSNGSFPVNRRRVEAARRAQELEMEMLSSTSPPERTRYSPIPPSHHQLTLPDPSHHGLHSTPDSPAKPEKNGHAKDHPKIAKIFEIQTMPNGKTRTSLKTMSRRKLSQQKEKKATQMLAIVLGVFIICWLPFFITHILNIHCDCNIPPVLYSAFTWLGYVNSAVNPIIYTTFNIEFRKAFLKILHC

Assay [17] addresses 5-hydroxytryptamine receptor 2A (Homo sapiens) (UniProt P28223). As to the kind of experiment: 5-hydroxytryptamine receptor 2A (HTR2A) small molecule antagonists, cell-based qHTS assay (AID 1963586). Also: nearly all actives have a fitted effect of over 45% in size. Also: potency is read from the fitted curve at half-maximal effect. The essentials: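 Antagonist-mode intracellular calcium assay: DOI (4 nM) added after 5 min compound pre-incubation at room temperature to dye-loaded HTR2A-CHO cells. Fluorescence followed for 3 min, sampled every second.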

Assay [18] is described as follows: cAMP Responsive Elements (CRE) small molecule agonists, cell-based qHTS assay (AID 1963590). The essentials: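 CRE-bla HEK 293T cells in DMEM with 10% dialyzed FBS, NEAA, pyruvate and 25 mM HEPES were plated 18 h at 37 C/5% CO2, then exposed to compounds in DMSO for 3 h before LiveBLAzer B/G FRET substrate addition.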
The nature of assay [19]: cAMP Responsive Elements (CRE) small molecule antagonists, cell-based qHTS assay (AID 1963591; active = well fitted inhibition curve with a large enough effect in the signal ratio in the repeat runs, not every such curve was filed as active; the % refers to the signal ratio). A digest of the protocol:
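CRE-bla HEK293T cells were plated 18 h at 37 °C/5% CO2, pinned with compound in DMSO, then stimulated with NKH477 at 0.25 uM final for 3 h. LiveBLAzer B/G FRET substrate was added and plates incubated 2 h at room temperature.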

The nature of assay [20]: p53 small molecule agonists, cell-based qHTS assay (AID 1963582; active = well fitted activation curve with a large enough effect in the signal ratio in the repeat runs, not every such curve was filed as active; the % refers to the signal ratio). The essentials:
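p53RE-bla beta-lactamase reporter cells rested 5 h at 37 C/5% CO2, then received compounds in DMSO by pin transfer and were incubated 16 h at 37 C. LiveBLAzer B/G FRET substrate was loaded for 2 h at room temperature before fluorescence reading.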

The structures appear in SMILES notation. Values without a mark were called inactive. Results filed as inconclusive are left out. Active and inactive are the calls of the source. Unless noted, calls follow the shape of the full dose curve.
% is scaled to controls: 0 for no effect and ±100 for the full control effect.

Beta-2 adrenergic receptor (Homo sapiens), sequence (P07550 whole entry, looked up): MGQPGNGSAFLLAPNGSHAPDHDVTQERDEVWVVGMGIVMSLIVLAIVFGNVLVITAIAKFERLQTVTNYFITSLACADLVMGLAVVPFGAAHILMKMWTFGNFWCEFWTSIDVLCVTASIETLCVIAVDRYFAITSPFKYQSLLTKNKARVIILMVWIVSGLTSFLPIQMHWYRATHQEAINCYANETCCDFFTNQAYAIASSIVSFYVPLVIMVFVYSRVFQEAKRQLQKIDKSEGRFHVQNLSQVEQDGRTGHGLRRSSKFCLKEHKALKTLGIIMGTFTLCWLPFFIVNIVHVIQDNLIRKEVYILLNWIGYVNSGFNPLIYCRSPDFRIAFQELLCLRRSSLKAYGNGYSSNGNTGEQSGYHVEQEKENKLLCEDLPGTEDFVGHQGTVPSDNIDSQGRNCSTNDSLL
KiSS-1 receptor (Homo sapiens), sequence (Q969F8 whole entry, looked up): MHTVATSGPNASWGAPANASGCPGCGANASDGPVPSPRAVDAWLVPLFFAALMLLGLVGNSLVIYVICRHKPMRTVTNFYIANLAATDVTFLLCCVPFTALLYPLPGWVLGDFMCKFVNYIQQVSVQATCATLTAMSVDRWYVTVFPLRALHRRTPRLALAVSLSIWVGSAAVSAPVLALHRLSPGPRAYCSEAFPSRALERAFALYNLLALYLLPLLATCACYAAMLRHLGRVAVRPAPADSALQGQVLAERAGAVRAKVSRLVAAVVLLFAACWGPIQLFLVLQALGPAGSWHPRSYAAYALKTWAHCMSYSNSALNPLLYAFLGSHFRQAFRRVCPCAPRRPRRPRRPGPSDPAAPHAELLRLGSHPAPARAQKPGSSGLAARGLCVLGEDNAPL

As for `C=CCC1=C(C)C(OC(=O)C2C(C=C(C)C)C2(C)C)CC1=O` (stereo not drawn), the Potency in assay [1] was 34.4 µM (active); in assay [2] it was 23 µM (active); in assay [6], 28.9 µM (active); in assay [10] it was 57.8 µM (active). Further, the Potency result in assay [3], in assay [4], in assay [5], in assay [7], in assay [8] and in assay [9] was “inactive” throughout.
For the molecule `C[C@H](N)[C@H](O)c1ccc(O)c(O)c1`, the Potency entry in assay [1], in assay [2], in [3], in assay [11], in [5] and in [12] was “inactive” throughout. Also, the Potency entry in assay [13], in assay [6], in assay [7], in assay [14], in assay [8] and in assay [16] was “inactive” each time. In addition, the Potency in assay [15] was 7.5 µM (active).
For `CN(C)CCc1c[nH]c2ccccc12`, the Potency result in assay [1], in assay [3], in assay [4], in [13], in [14] and in assay [8] was “inactive” throughout. The Potency entry in [18], in [19], in assay [9] and in assay [10] was “inactive” throughout. Further, the Potency in assay [2] is 108 µM (active); in [17], 0.0166 µM (active); in assay [7], 0.0109 µM (active).
As for `CCN1CCCC1CNC(=O)C(O)(c1ccccc1)c1ccccc1` (stereo not drawn), the Potency result in assay [1], in [2], in assay [3], in [4], in assay [5] and in assay [13] was “inactive” throughout. Further, the Potency result in [6], in assay [20], in assay [8], in [18], in assay [19] and in [9] was “inactive” in each case. Further, the Potency entry in assay [16] and in [10] was “inactive” throughout. Further, the Potency in assay [7] was 2.68 µM (active); in assay [14], 0.0918 µM (active).
Regarding `O=[N+]([O-])c1c(Cl)c(Cl)cc(Cl)c1Cl`, the Potency in [1] is 43.3 µM (active); in assay [2] it was 9.69 µM (active); in [13], 36.3 µM (active); in assay [14] it was 11.2 µM (active); in assay [8] it was 3.47 µM (active). Further, the Potency result in assay [3], in assay [4], in assay [5], in assay [12], in [6] and in assay [7] was “inactive” throughout. The Potency entry in assay [19] and in assay [9] was “inactive” in each case.
Consider `COc1nn(CSP(=S)(OC)OC)c(=O)s1`, for which the Potency entry in [1], in [3], in assay [4], in [17], in assay [7] and in assay [8] was “inactive” in each case. Besides, the Potency result in [9] is “inactive”. In addition, the Potency in assay [2] was 68.6 µM (active).
Take `C1CCC(C2CCCCC2)CC1`: the Potency entry in assay [1], in assay [2], in [3], in assay [4], in [12] and in assay [6] was “inactive” in each case. Moreover, the Potency entry in [17], in assay [7], in [14], in assay [8], in assay [9] and in assay [15] was “inactive” each time. Besides, the Potency result in assay [16] and in assay [10] was “inactive” throughout.
As for `CCC[CH2][Sn]([CH2]CCC)([CH2]CCC)[O][Sn]([CH2]CCC)([CH2]CCC)[CH2]CCC`, the Potency in assay [1] was 0.533 µM (active); in assay [2] it was 0.533 µM (active); in [6], 0.893 µM (active); in assay [9] it was 1.68 µM (active); in assay [10], 2.12 µM (active). Also, the activation was 9.21% [at 6.97 µM] in assay [3]; 2.41% [at 5.23 µM] in assay [4]; -3.45% [at 5.99 µM] in assay [5]; 7.77% [at 6.97 µM] in assay [8]; 2.93% [at 8.39 µM] in [16]. For the same molecule, the activity, negative = inhibition in assay [14] is 0.927% [at 5.58 µM].

The values above are taken from PubChem BioAssay (Tox21).
